The nature of assay [1]: qHTS assay for small molecule activators of the nuclear factor-kappa B (NF-kB) signaling pathway (AID 651749; active means well fitted activation curve with a large enough effect in the signal ratio; the % refers to the signal ratio; further: series mostly up to about 77 µM). The following applies: NF-kB-bla ME-180 cells, beta-lactamase FRET ratio, 16 h; activation: hits give high values. Put shortly:
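Activation measured after 16 hr compound treatment at 37C, 5% CO2, of 2,000 ME-180 cells/well stably expressing an NF-kB response element–driven beta-lactamase reporter, via FRET-disruption fluorescence.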

Assay [2] in a line: qHTS assay to identify small molecules that stimulate interleukin-8 (IL-8) secretion (AID 651758; active means well fitted activation curve with a large enough effect in the signal ratio; the % refers to the signal ratio). Put shortly:
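Secreted IL-8 measured homogeneously by TR-FRET (two labelled anti-IL-8 antibodies, 1-3 h at room temperature) after a 16 h, 37 C compound treatment of THP-1 cells at 2000 cells/well.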

Assay [3] is described as follows: KB-8-5-11 P-gp reporter qHTS against the NCATS DSHEA and TCM libraries (AID 1919977). The essentials: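 CellTiter-Glo luminescence measured viability after ~72 h exposure (37C, 5% CO2) of KB-8-5-11 cervical adenocarcinoma cells overexpressing P-gp. Colchicine was omitted during assay. Substances were tested as titrations.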
The target of assay [4] is Cytochrome P450 3A4 (Homo sapiens) (UniProt P08684). In words: qHTS Assay for Activators of Cytochrome P450 3A4 (AID 885). Further: nearly all actives have a fitted effect of over 65% in size. The essentials: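 Activators are scored by enhanced luminescence from CYP3A4 conversion of luciferin-PPXE (25uM, equal to KM) to luciferin, after 60 min at RT with an NADPH-regenerating system.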
Chain of Cytochrome P450 3A4 (Homo sapiens) (P08684 whole entry, looked up): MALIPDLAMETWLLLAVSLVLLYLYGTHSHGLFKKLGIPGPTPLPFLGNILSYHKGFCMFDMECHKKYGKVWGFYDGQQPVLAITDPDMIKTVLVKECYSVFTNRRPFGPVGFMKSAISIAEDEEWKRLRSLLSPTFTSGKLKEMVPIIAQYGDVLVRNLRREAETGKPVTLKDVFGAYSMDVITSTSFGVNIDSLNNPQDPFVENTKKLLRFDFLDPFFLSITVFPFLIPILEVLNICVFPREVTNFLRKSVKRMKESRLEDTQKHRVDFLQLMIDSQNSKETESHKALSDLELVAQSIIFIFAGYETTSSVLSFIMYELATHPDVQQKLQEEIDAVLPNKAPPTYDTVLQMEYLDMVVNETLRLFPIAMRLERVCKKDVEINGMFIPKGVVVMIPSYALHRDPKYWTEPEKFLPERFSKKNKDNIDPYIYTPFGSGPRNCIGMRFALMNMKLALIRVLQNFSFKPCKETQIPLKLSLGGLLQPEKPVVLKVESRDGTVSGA
The target of assay [5] is Androgen receptor (Homo sapiens) (UniProt P10275). Briefly: qHTS assay for small molecule agonists of androgen receptor signaling (AID 588515; active means well fitted curve in the direction sought with a large enough effect in the signal ratio, with a control signal flat; the % refers to the signal ratio). The settings on record: AR-UAS-bla HEK293, beta-lactamase ratio, agonist 16 h; hits give high values. The essentials:
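Stimulation of an AR-responsive β-lactamase reporter in GripTite HEK293 cells was measured after 16 h compound exposure at 37 °C, via CCF4 fluorescence after 2 h RT. EC50 from Hill fits, normalized to R1881 at 30 nM.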
For orientation: Quantitative high-throughput screening tests each substance at several concentrations.

For assay [6] the target is unchanged. Briefly: qHTS assay for small molecule antagonists of androgen receptor signaling (AID 588516; active means well fitted curve in the direction sought with a large enough effect in the signal ratio, with a control signal flat, not every such curve was filed as active; the % refers to the signal ratio). Put shortly: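 Antagonist mode: inhibition of R1881-stimulated (10 nM final) bla reporter in GeneBLAzer AR HEK 293 cells, 16 h at 37C, compounds titrated. IC50 and efficacy from Hill-equation fits of 405/460–530 nm FRET ratios.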
Assay [7] addresses Bile acid receptor (Homo sapiens) (UniProt Q96RI1). In words: qHTS assay for small molecule agonists of farnesoid X receptor signaling (AID 588527; calls by dose curve; further: series mostly up to about 77 µM). The settings on record: HEK293T FXR-UAS-bla, beta-lactamase ratio, 16 h; hits give high values. Put shortly: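 Read-out: beta-lactamase reporter fluorescence with CCF4 substrate in GeneBLAzer FXR-UAS-bla HEK293T cells, after 16 h compound exposure at 37 C. Response scaled between DMSO basal (0%) and chenodeoxycholic acid at 100 uM (100%).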

Several values for one entry are separate records, joined by “and”; a condition that tells them apart may be missing. Equal entries are not always repeated. Unmarked numbers belong to inactive results. Records with an inconclusive call do not appear. Where a call stands in place of a potency, no number is given. Activity calls are given as the source filed them. Unless noted, the call rests on the fitted dose curve; in most records, active means well fitted curve in the direction sought with a large enough effect; inconclusive means small, poorly fitted or top-dose-only effect, or another doubt; inactive means no such curve, though single readings can be large; an effect the other way counts as inactive or inconclusive.

Chain of Androgen receptor (Homo sapiens) (P10275 whole entry, looked up): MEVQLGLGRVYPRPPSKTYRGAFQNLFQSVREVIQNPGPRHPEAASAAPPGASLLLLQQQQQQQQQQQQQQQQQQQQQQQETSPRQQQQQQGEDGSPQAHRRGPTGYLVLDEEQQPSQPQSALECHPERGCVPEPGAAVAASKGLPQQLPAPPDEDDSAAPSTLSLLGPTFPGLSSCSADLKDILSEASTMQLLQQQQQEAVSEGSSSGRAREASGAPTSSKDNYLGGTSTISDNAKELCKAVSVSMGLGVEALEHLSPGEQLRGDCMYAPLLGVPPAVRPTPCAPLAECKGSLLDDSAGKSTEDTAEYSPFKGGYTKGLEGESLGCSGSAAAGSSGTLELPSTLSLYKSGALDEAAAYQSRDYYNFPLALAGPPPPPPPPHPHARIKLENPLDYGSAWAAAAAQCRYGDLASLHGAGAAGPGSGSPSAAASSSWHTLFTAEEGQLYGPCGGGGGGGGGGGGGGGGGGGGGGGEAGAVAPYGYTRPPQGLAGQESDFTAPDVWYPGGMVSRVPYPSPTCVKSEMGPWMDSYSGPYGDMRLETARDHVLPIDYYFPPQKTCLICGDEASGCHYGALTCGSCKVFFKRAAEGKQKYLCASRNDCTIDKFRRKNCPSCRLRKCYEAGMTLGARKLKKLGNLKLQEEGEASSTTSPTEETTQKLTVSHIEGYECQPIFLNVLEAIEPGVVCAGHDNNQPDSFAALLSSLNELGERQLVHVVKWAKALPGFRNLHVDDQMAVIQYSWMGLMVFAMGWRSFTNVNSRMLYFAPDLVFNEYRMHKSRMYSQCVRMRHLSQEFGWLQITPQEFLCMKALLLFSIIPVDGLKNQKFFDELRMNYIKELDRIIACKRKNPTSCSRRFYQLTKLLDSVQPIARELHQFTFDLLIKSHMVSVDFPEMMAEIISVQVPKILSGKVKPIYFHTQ
Chain of Bile acid receptor (Homo sapiens) (Q96RI1 whole entry, looked up): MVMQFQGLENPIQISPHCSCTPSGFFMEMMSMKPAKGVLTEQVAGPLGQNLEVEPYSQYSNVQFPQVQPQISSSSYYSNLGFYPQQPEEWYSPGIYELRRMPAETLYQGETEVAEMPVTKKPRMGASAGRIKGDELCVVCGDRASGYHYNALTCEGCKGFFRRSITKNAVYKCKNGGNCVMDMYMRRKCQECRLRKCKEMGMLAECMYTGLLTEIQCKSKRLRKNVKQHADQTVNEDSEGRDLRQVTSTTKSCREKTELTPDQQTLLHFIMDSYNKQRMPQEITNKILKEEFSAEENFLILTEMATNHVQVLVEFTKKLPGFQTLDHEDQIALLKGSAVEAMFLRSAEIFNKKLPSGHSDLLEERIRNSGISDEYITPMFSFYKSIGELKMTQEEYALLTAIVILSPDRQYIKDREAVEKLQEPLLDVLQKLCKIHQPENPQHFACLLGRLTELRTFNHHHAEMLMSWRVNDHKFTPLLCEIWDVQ

For `Cc1ccccc1N`, the activation in assay [1] is 0.244% and -0.381%. In addition, in assay [2], the Potency result was “inactive”.

Consider `CC1=CC[C@H](C(C)C)C=C1`, for which, in assay [3], the Potency result was “inactive”.

As for `CC/C=C\C/C=C\C/C=C\C/C=C\CCCCC(=O)O`, the activity change, negative = inhibition in assay [3] was -0.921% [at 3.26 µM].

As for `CC1CC[C@]2(C(=O)O)CC[C@]3(C(=O)O)C(=CCC4[C@@]5(C)CC[C@H](OC6OC(C)C(O)C(OC7OC(CO)C(O)C(O)C7O)C6O)C(C)(C)C5CC[C@]43C)C2C1C` (stereo not given in full), the Potency result in assay [3] is “inactive”.

With `CC(C)=CCC[C@](C)(O[C@@H]1O[C@H](CO)[C@@H](O)[C@H](O)[C@H]1O)[C@H]1CC[C@]2(C)[C@@H]1[C@H](O)C[C@@H]1[C@@]3(C)CC[C@H](O[C@@H]4O[C@H](CO)[C@@H](O)[C@H](O)[C@H]4O[C@@H]4O[C@H](CO)[C@@H](O)[C@H](O)[C@H]4O)C(C)(C)[C@@H]3CC[C@]12C`, the Potency entry in assay [3] is “inactive”.

On to `CC/C=C\C/C=C\C/C=C\C/C=C\C/C=C\CCCCCC(=O)O`, for which, in assay [3], the activity change, negative = inhibition was 8.8% [at 3.26 µM].

Consider `Cc1c(C)c2c(c(C)c1O)CC[C@@](C)(CCC[C@H](C)CCC[C@H](C)CCCC(C)C)O2`, for which the Potency result in assay [3] was “inactive”.

With `C=C1C[C@]23CC[C@H]4[C@@](C)(CCC[C@@]4(C)C(=O)O)[C@@H]2CC[C@@]1(O[C@@H]1O[C@H](CO)[C@@H](O)[C@H](O)[C@H]1O[C@@H]1O[C@H](CO)[C@@H](O)[C@H](O)[C@H]1O)C3`, in assay [3], the Potency entry is “inactive”.

Consider `OCCc1ccc(O)cc1`, for which the Potency entry in assay [3] was “inactive”.

With `C[C@@]12CC[C@@H]3[C@@](CC[C@H]4[C@@]3(C)CCC[C@@]4(C)C(=O)O)(CC1=O)C2`, in assay [3], the Potency result is “inactive”.

In the case of `NC(Cc1c[nH]c2ccccc12)C(=O)O` (stereo not given), the Potency entry in assay [3] was “inactive”.

For the compound `CC1=CCC2CC1C2(C)C` (stereo not given), the Potency entry in assay [3] is “inactive”.

Regarding `CCCCCCCC/C=C\CCCCCCCCCCCC(=O)O`, the Potency result in assay [3] was “inactive”.

In the case of `CC(C)[C@H](C)CC[C@@H](C)[C@H]1CC[C@H]2[C@@H]3CC=C4C[C@@H](O)CC[C@]4(C)[C@H]3CC[C@]12C`, the Potency result in assay [3] was “inactive”.

With `c1nc[nH]n1`, the Potency result in assay [4] was “inactive”.

As for `Clc1cccc(C(Cl)(Cl)Cl)n1`, the activation is -4.18% in assay [5]; 0.959% and 2.76% in assay [7]. The Potency result in assay [6] and in assay [2] was “inactive” each time.

With `C=C(C)[C@H]1CC=C(C)CC1`, the Potency result in assay [3] was “inactive”.

Turning to `C=C1[C@H]2CC[C@H](C(=O)O)[C@@]23CC[C@H](C3)C1(C)C`, the Potency entry in assay [3] was “inactive”.

Regarding `CC(C)=CCC[C@](C)(O)[C@H]1CC[C@]2(C)[C@@H]1[C@H](O)CC1[C@@]3(C)CC[C@H](O)C(C)(C)[C@@H]3[C@@H](O[C@@H]3O[C@H](CO)[C@@H](O)[C@H](O)[C@H]3O[C@@H]3O[C@H](CO)[C@@H](O)[C@H](O)[C@H]3O)C[C@]12C` (stereo not given in full), in assay [3], the Potency result is “inactive”.

Take `COc1ccc(C(=O)O)cc1`: in assay [3], the Potency entry is “inactive”.

As to `CCCCCC/C=C/CCCCCCCCCC(=O)O`, the Potency result in assay [3] was “inactive”.

In the case of `CCCCCC(=O)O`, the Potency entry in assay [3] is “inactive”.

Take `ClC(Cl)=C(Cl)C(Cl)=C(Cl)Cl`: in assay [2], the Potency result is “inactive”.

For `ClC(Cl)(Cl)c1ccccc1`, the activation in assay [7] was -1.47% and 0.945%.

`ClCBr`: the activation in assay [7] was -2.9%. Further, in assay [2], the Potency result was “inactive”.

For `BrCCBr`, in assay [1], the activation is -0.199% and 0.87%.

As to `CC(Cl)Cl`, the activation in assay [7] is -0.0258%.

As for `CC(C)(C)OO`, the activation in assay [5] is -8.84%; in assay [1] it was -0.974% and 0.475%. In addition, the Potency result in assay [6] and in assay [2] was “inactive” in each case.

Consider `CCOc1ccc(N)cc1`, for which the activation in assay [1] is -0.228%. In addition, in assay [2], the Potency entry was “inactive”.

Consider `c1ccc(OP(Oc2ccccc2)Oc2ccccc2)cc1`, for which the activation in assay [1] is -3.6% and -0.416%. In addition, in assay [2], the Potency entry is “inactive”.

Regarding `S=C=Nc1cccc2ccccc12`, the Potency result in assay [4], in assay [6] and in assay [2] was “inactive” in each case. Further, the activation in assay [5] is -5.44%.

`Cc1cccc(C#N)c1`: the activation in assay [7] was -2.16%; in assay [1], 0.885%.

As for `Cc1cccc([N+](=O)[O-])c1`, in assay [7], the activation was -1.63% and -0.0408%.

Consider `OCC(Br)CBr` (stereo not given), for which the activation in assay [7] was 0.562%.

Regarding `O=C=NC1CCCCC1`, the activation in assay [7] was -4.4% and -2.88%. The Potency result in assay [2] was “inactive”.

The record behind these values is PubChem BioAssay (NCATS).
